High-throughput results as filed in PubChem BioAssay.
NOD2-RIPK2 inh – blocks binding of human NOD2 to RIPK2 | O43353 | CHO BLA complementation NOD2-RIPK2, CCF4 ratio | inhibition, % at 4.98 µM | hit rate 0.38% among 360,000 | AID 624267; in the data active = inhibition above about 21%
Target sequence (O43353 whole entry, looked up): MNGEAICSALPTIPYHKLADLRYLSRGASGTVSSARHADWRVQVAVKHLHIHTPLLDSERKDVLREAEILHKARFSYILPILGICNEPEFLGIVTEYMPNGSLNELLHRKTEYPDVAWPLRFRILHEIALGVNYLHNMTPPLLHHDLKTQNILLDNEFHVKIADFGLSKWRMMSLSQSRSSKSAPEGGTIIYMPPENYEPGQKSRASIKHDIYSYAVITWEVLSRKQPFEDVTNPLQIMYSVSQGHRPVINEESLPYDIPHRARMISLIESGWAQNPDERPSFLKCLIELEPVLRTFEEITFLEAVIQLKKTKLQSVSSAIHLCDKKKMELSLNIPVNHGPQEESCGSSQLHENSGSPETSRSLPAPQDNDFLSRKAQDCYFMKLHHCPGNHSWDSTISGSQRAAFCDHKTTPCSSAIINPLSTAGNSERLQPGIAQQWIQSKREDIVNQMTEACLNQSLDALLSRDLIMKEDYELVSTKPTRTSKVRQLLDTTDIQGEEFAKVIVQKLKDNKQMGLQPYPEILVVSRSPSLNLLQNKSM
TLR4-MyD88 BLA – blocks binding of human TLR4 to MyD88; HeLa CL3-4 TLR4/MyD88 BLA complementation, FRET ratio; inhibition, % at 8.4 µM; O00206+Q99836; hit rate 0.18% among 200,000; in the data active = inhibition above about 25%
ABCB6 inh MLPCN – inhibitors of human ABC transporter ABCB6. Q9NP58. K562-ABCB6 porphyrin accumulation, flow cytometry, 1 h; hits give low values. fluorescence ratio to DMSO, % at 10 µM. hit rate 0.19% among 360,000;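 active = fluorescence ratio to DMSO below 75%, the collection mean minus 3 SD; inconclusive = too few cells collected in the well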;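 note: signal is porphyrin accumulated inside mitochondria; lower ratio means ABCB6 inhibition with less porphyrin fluorescence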
Myeloid diff MLP – promotes myeloid progenitor differentiation | hit rate 1% among 360,000 | AID 624256 | ER-HoxA9 myeloid progenitors, lysozyme-GFP differentiation, flow cytometry | calls only at 10 µM;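 active = normalized GFP-positive differentiation at or above the plate's own cutoff, the solvent-only control mean plus 3 SD; inconclusive = no clear call, values can overlap the other calls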;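 note: cells exposed to compound for four days before flow analysis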
TLR9-MyD88 block – blocks human TLR9 binding to MyD88; Q9NR96+Q99836; CHO BLA complementation TLR9-MyD88, CCF4 FRET ratio; inhibition, % at 4.98 µM; hit rate 0.21% among 340,000; AID 504734;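 active = inhibition above the mean over all tested compounds plus 3 SD, cut at about 21% in these data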
Of the large screens only hits and unclear results are named; the others gave an inactive call; ! = not confirmed by another sample. Rows were chosen to be rich in hits. Some 1.7% of all compounds tested hit in one or more screens of this group.

Cc1ccc2c(c1)N(C)/C(=C/c1cccc[n+]1C)S2	Myeloid diff MLP inconclusive (no result: TLR4-MyD88 BLA)
Cc1cc(F)ccc1NC(=O)c1ccc(NS(=O)(=O)c2cc(C(C)(C)C)ccc2C)cc1	none
CCOC(=O)/C=c1\s/c(=C\c2c(OC)ccc3ccccc23)c(=O)n1CC(=O)NCC1CCCO1 (centres undefined)	Myeloid diff MLP active
CCOC(=O)CN1C=C(c2ccc3ccccc3n2)C(C[N+](=O)[O-])c2ccccc21 (centres undefined)	Myeloid diff MLP active
Cc1nc(-c2ccc(F)cc2)c(CC(=O)Nc2ccc(C)c(S(=O)(=O)N3CCOCC3)c2)s1	none (no result: TLR4-MyD88 BLA)
OCC(O)CN1CCCC1 (centres undefined)	none (no result: TLR4-MyD88 BLA, TLR9-MyD88 block)
Cc1ccc(Cn2c(C(C)Nc3nc(-c4ccc(Cl)cc4)cs3)nc3cc(C(=O)NCCCO)ccc32)cc1 (centres undefined)	Myeloid diff MLP active (no result: TLR4-MyD88 BLA)
Cc1nc2ncnn2c(C)c1Cc1cccc(C(F)(F)F)c1	Myeloid diff MLP active
CCc1ccccc1OCC(=O)Nc1ccc(N2CCCC2)cc1C	Myeloid diff MLP active (no result: TLR4-MyD88 BLA)
CCCNC(=O)Cn1c(=O)/c(=C/c2ccc(-c3cccc([N+](=O)[O-])c3)o2)s/c1=C\C(=O)C(C)(C)C	Myeloid diff MLP active (no result: TLR4-MyD88 BLA)
NS(=O)(=O)c1ccc(CCNC(=O)CSc2nc3ccsc3c(=O)n2C2CC2)cc1	none
CC1CCCN(S(=O)(=O)c2ccc(C(=O)Nc3nnc(-c4ccccc4Cl)o3)cc2)C1 (centres undefined)	Myeloid diff MLP active
O=C(NCCc1ccccn1)c1nc(Cn2cc(Br)cn2)no1	none (no result: TLR4-MyD88 BLA)
NC(=O)c1ccccc1NC(=O)CCn1c(=S)oc2ccccc21	none (no result: TLR4-MyD88 BLA, Myeloid diff MLP)
COc1ccc(-c2noc(CCC(=O)Nc3cccnc3)n2)cc1	Myeloid diff MLP active (no result: TLR4-MyD88 BLA)
Cc1ccc(S(=O)(=O)N2CCCN(C)c3nc4ccccc4nc32)cc1	Myeloid diff MLP active (no result: TLR4-MyD88 BLA)
CCCn1nc([N+](=O)[O-])c(C(C#N)c2nc3ccccc3o2)c(Cl)c1=O (centres undefined)	none
O=C(NCc1ccccc1Br)c1cccc2c1C(=O)c1ccc(N3CCC(Cc4ccccc4)CC3)cc1S2(=O)=O	Myeloid diff MLP active (no result: TLR4-MyD88 BLA)
Oc1ccc(CCNc2ncnc3ccc(Cl)cc23)cc1	none (no result: TLR4-MyD88 BLA)
Cc1ccc(/C=C2/C(=O)N=C(N)N2C)s1	Myeloid diff MLP active
O=C(NCCC1=CCCCC1)C1CCC(=O)N(Cc2ccc(Cl)cc2)C1 (centres undefined)	Myeloid diff MLP active (no result: TLR4-MyD88 BLA)
COc1ccc(C2C=C(C)Nc3nc(SC)nn32)cc1 (centres undefined)	none
CCCN(C(=O)c1c(-c2ccccc2)noc1C)c1c(N)n(Cc2ccccc2)c(=O)[nH]c1=O	none (no result: TLR4-MyD88 BLA)
CC1CCCCC1NC(=O)COC(=O)CN1C(=O)c2ccccc2C1=O (centres undefined)	none (no result: TLR4-MyD88 BLA)
Cc1ccccc1CSc1nnc(-c2ccco2)n1Cc1ccco1	Myeloid diff MLP active
Cc1ccc(OCCCCN(C)Cc2ccccc2)c(Br)c1	Myeloid diff MLP active
O=S1(=O)N=C(N(CCO)/N=C/C=C/c2ccccc2)c2ccccc21	Myeloid diff MLP active
Cn1nc(-c2ccc(Cl)cc2)c2cc(C(=O)N3CCN(C(=O)c4ccco4)CC3)sc21	Myeloid diff MLP active
CCOc1ccccc1C(=O)Nc1nnc(SCC(=O)Nc2cc(C)on2)s1	none
CCOc1ccc2c(c1)/C(=C(\C(Cl)=C(Cl)Cl)[N+](=O)[O-])N2	Myeloid diff MLP active
CC1CCCN(C(=O)c2cc3c(-c4ccc(Cl)cc4)nn(C)c3s2)C1 (centres undefined)	Myeloid diff MLP active
Cc1ccc(S(=O)(=O)CCC(=O)O)cc1C	Myeloid diff MLP active
CN(C)S(=O)(=O)c1ccc(NC(=O)C2CCCN(C(=O)c3ccc(Cl)cc3)C2)cc1 (centres undefined)	none
C[C@H](CO)N1C[C@H](C)[C@H](CN(C)C(=O)NC2CCCCC2)Oc2ncc(Br)cc2C1=O	Myeloid diff MLP active (no result: TLR4-MyD88 BLA)
CCN1CCSc2ccc(C(=O)NCc3ccccc3F)cc21	Myeloid diff MLP active (no result: TLR4-MyD88 BLA)
Cn1cnc([N+](=O)[O-])c1Sc1nc(N)nc2c1ncn2C1OC(CO)C(O)C1O (centres undefined)	none (no result: TLR4-MyD88 BLA, Myeloid diff MLP)
CCCNC(=O)Cn1c(=O)/c(=C\c2ccc(-c3ccc([N+](=O)[O-])cc3)o2)s/c1=C\C(=O)C(C)(C)C	Myeloid diff MLP active
COc1ccccc1OC[C@H](O)CO	none (no result: TLR4-MyD88 BLA)
C#CCOCCOCCOCCNc1nc(N2CCN(C(=O)[C@H](CCC(=O)O)n3cc([C@@H](N)[C@H](C)CC)nn3)CC2)nc(N2CCN(C(=O)[C@H](CCC(=O)O)n3cc([C@@H](N)CCSC)nn3)CC2)n1	none (no result: TLR4-MyD88 BLA)
O=C(CCc1ccc(O)cc1)NN=Cc1ccc2c(c1)OCO2	Myeloid diff MLP active (no result: TLR4-MyD88 BLA)
Cc1ccc(NC(=O)c2oc3ccccc3c2NC(=O)c2ccc3c(c2)OCO3)cc1	Myeloid diff MLP active
C=CCn1c(=S)[nH]c2ccc(Br)cc2c1=O	none
CCS(=O)(=O)c1ncc(Cl)c(C(=O)Nc2ccccc2OC)n1	ABCB6 inh MLPCN 69, Myeloid diff MLP inconclusive (no result: TLR4-MyD88 BLA)
CC(NS(=O)(=O)c1ccc2c(c1)oc(=O)n2C)c1ccccc1 (centres undefined)	none (no result: TLR4-MyD88 BLA)
COc1ccc(-c2cc(C3CC3)nc3sc(C#N)c(N)c23)cc1	none (no result: Myeloid diff MLP)
CC(=O)N1CCc2cc(S(=O)(=O)NC(C(=O)NC(C)c3ccccc3)C(C)C)ccc21 (centres undefined)	none (no result: TLR4-MyD88 BLA)
Cc1ccc(S(=O)(=O)N2CCN(C(=O)Cn3c(=O)oc4ccccc43)CC2)c(C)c1	none (no result: TLR4-MyD88 BLA)
CCOC(=O)CSc1ccc2ccccc2n1	none
Cc1cccc(C(=O)O/N=C(\N)c2ccc(Cl)cc2)c1	none (no result: TLR4-MyD88 BLA)
COc1cc2[nH]c(=O)n(C3CCCCC3)c(=O)c2cc1OC	none
C/C(=N\NC(=O)c1ccc(CSc2cccc3cccnc23)cc1)C1CCCCC1	Myeloid diff MLP active
CCCCn1c(N)c(N(CC(C)C)C(=O)C2=COCCO2)c(=O)[nH]c1=O	none (no result: TLR4-MyD88 BLA)
CC(=NNC(=O)c1cccc(S(=O)(=O)N2CCOCC2)c1)c1ccc(Cl)cc1	none (no result: TLR4-MyD88 BLA)
COc1ccc(-c2nn(-c3ccccc3)cc2C(=O)N2CCN(S(=O)(=O)c3cccc(F)c3)CC2)cc1	none (no result: TLR4-MyD88 BLA)
CC(=O)C1=C(C)NC(SCC(=O)c2cc(Cl)ccc2Cl)=C(C#N)C1c1ccco1 (centres undefined)	NOD2-RIPK2 inh 21, Myeloid diff MLP inconclusive
CCC(C)c1ccccc1NC(=O)COC(=O)c1ccc2[nH]c3c(c2c1)CCCC3 (centres undefined)	Myeloid diff MLP active
CCn1c(SCC(=O)c2c[nH]c3ccccc23)nc2cc(S(=O)(=O)N3CCOCC3)ccc21	Myeloid diff MLP active
CCC(C)Sc1cccc(-c2nc3cc(C)ccn3c2NC2CCCCC2)c1 (centres undefined)	Myeloid diff MLP active! (no result: TLR4-MyD88 BLA)
O=C(COC(=O)COc1ccccc1)NC12CC3CC(CC(C3)C1)C2	none (no result: TLR4-MyD88 BLA)
CC(c1nc2ccccc2c(=O)[nH]1)N1CCCN(S(=O)(=O)c2ccc(F)cc2)CC1 (centres undefined)	none (no result: TLR4-MyD88 BLA)
Cc1nc([N+](=O)[O-])c(Br)n1CC(=O)c1ccc2ccccc2c1	NOD2-RIPK2 inh 22
N#CCSc1ccccc1NC(=O)COc1ccc(-c2nnco2)cc1	Myeloid diff MLP active (no result: TLR4-MyD88 BLA)
CCOP(=O)(OCC)C(NC(=O)Nc1cccc(Cl)c1)C(N)=O (centres undefined)	none
CCN(CC(=O)Nc1ccccc1-c1ccccc1)Cc1nc2ccccc2c(=O)[nH]1	Myeloid diff MLP active
CC1=C/C(=N\OC(=O)/C=C/c2ccccc2)C(C)=CC1=O	Myeloid diff MLP active
CC1CCCC(C)N1C(=O)c1cc(-c2ccco2)on1 (centres undefined)	Myeloid diff MLP active (no result: TLR4-MyD88 BLA)
